# FLuc inh-1 = Firefly luciferase inhibition profiling of diverse chemical library using quantitative high-throughput screening; Luciferin 4-monooxygenase (Photinus pyralis), P08659; Potency, µM (highest dose often 115 µM), actives largely listed as inhibitors; purified P. pyralis luciferase, luminescence, biochemical; 76,000 compounds, 2.5% hits; also: % is scaled to controls: 0 for no effect and ±100 for the full control effect; nearly all actives have a fitted effect of over 65% in size
# Target sequence (P08659 whole entry, looked up): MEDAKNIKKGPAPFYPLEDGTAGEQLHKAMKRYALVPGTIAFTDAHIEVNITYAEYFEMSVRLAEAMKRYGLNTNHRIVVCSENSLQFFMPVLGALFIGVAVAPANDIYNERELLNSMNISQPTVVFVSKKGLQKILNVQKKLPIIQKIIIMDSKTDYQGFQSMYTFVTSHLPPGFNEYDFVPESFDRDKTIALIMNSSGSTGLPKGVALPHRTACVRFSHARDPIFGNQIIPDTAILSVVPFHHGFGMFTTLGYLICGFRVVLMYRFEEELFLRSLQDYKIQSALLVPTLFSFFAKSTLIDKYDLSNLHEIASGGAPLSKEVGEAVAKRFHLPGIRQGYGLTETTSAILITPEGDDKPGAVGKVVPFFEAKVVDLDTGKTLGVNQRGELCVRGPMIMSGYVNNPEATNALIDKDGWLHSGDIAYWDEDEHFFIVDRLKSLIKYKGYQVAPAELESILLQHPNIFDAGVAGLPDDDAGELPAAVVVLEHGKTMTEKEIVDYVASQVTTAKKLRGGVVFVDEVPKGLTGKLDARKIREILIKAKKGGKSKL
#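 Purified 10nM P. pyralis luciferase with 10uM D-luciferin and 10uM ATP in 50mM Tris acetate pH 7.5, 10mM Mg acetate, 0.01% Tween-20, 0.05% BSA. qHTS titration; luminescence read by CCD imager.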
# hNpr1 antagonist = Natriuretic polypeptide receptor (hNpr1) antagonism - Primary qHTS. Atrial natriuretic peptide receptor 1 (Homo sapiens), P16066. HEK293 hNpr1 GloSensor cGMP, ANP-stimulated luminescence. Potency, µM (doses to about 46.3 µM), inactives show top-dose activity change, negative = inhibition, hits mostly inhibitors. 76,000 compounds, 1.6% hits; calls by dose curve; also: % is scaled to controls: 0 for no effect and ±100 for the full control effect; nearly all actives have a fitted effect of over 60% in size
#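 Compound pre-incubated 30 min at room temperature on GloSensor-loaded HEK293 cells stably carrying hNpr1 and the pGS-40F cGMP biosensor. Stimulation uses hNppA at 0.1 nM final; luminescence is taken at baseline and 20 min post-agonist.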
# HEK293 tox = Cytotoxic Profiling in HEK 293 Cell Line of Diverse Libraries Using Quantitative High-Throughput Screening | HEK 293 viability, ATP luminescence (CellTiter-Glo), 48-72 h | Potency, µM (titrated, usually from 115 µM), inactives show top-dose activity change, negative = cytotoxicity, usual class: inhibitors | 94,000 compounds, 6.6% hits; also: % is scaled to controls: 0 for no effect and ±100 for the full control effect; nearly all actives have a fitted effect of over 60% in size
#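 Pintool-delivered compounds were incubated with HEK 293 cells (250 cells/well) at 37 degree Celsius for 48 or 72 hr. ATP-dependent luminescence (CellTiter-Glo) then reported remaining viable cells.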
# GPT2 inh = Primary qHTS assay for inhibitors of Glutamate pyruvate transaminase 2 (GPT2); Recombinant GPT2, coupled pyruvate oxidase/HRP Amplex Red fluorescence; Potency, µM (doses to about 57.7 µM), without a hit: at the highest dose activity change, negative = inhibition, most hits filed as inhibitors; 100,000 compounds, 0.25% hits; also: % is scaled to controls: 0 for no effect and ±100 for the full control effect; nearly all actives have a fitted effect of over 60% in size
#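 Inhibition is scored from Amplex Red fluorescence generated when pyruvate oxidase and HRP act on pyruvate released by GPT2. Reactions contain 10ng/uL enzyme, 250uM a-KG and 2mM L-alanine and run 30 min at room temperature.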
# 3T3 cytotox = Cytotoxic Profiling in NIH 3T3 Cell Line of Diverse Libraries Using Quantitative High-Throughput Screening; AID 1345082, 2018; Potency, µM (titrated, usually from 96.7 µM), inactives show at the highest dose activity change, negative = cytotoxicity, usual class: inhibitors; NIH 3T3 viability, CellTiter-Glo ATP luminescence, 48-72 h; 94,000 compounds, 4.3% hits; also: % is scaled to controls: 0 for no effect and ±100 for the full control effect; nearly all actives have a fitted effect of over 55% in size
#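 Luminescent ATP readout (CellTiter-Glo, 10 min RT) after 48 or 72 hr compound exposure of NIH 3T3 cells seeded at 400 cells/well in 1536-well format; quantitative HTS.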
# FLuc SDR -ATP = Firefly luciferase (FLuc-C-HiBiT) SDR gain of signal screen - without ATP; shares compounds with FLuc inh-1; Purified FLuc-C-HiBiT, Nano-Glo HiBiT luminescence, no ATP; Potency, µM (doses to about 32.7 µM), for the others: at the top dose activation (signal gain), actives largely listed as activators; 1,300 compounds, 7.8% hits; also: nearly all actives have a fitted effect of over 55% in size
# FLuc SDR ATP = Firefly luciferase (FLuc-C-HiBiT) SDR gain of signal screen - plus ATP; shares compounds with FLuc inh-1; purified FLuc-C-HiBiT + ATP, HiBiT complementation luminescence; Potency, µM (titrated, usually from 32.7 µM), inactives show at the top dose activation (gain of signal), actives largely listed as activators; 1,300 compounds, 8.7% hits;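 also: signal reports ligand binding via conformational change of the enzyme rather than luciferase catalysis; % of control where 0% means no effect; nearly all actives have a fitted effect of over 55% in size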
# FLuc inh-2 = Firefly luciferase (FLuc-C-HiBiT) enzymatic inhibition screen - Functional assay | shares compounds with FLuc inh-1 | purified FLuc-C-HiBiT enzyme, luciferin luminescence | Potency, µM (highest dose often 32.7 µM), for the others: at the top dose activity change, negative = inhibition, actives largely listed as inhibitors | 1,300 compounds, 42% hits; also: % is scaled to controls: 0 for no effect and ±100 for the full control effect; nearly all actives have a fitted effect of over 70% in size
# Numbers without * were called inactive; i = inactive; ? = inconclusive; nt = not tested or not shown; [ ] = another dose, or the depositor's remark. The list is not random: actives were taken first. Their share in the collection is about 10%. Unless noted, calls follow the shape of the dose curve; as a rule, active = well fitted curve in the direction sought with a large enough effect; inconclusive = small, poorly fitted or top-dose-only effect, or another doubt; inactive = no such curve, though single readings can be large; an effect the other way counts as inactive or inconclusive. Potency is read from the fitted curve at half-maximal effect.
SMILES,FLuc inh-1,hNpr1 antagonist,HEK293 tox,GPT2 inh,3T3 cytotox,FLuc SDR -ATP,FLuc SDR ATP,FLuc inh-2
Cc1ccc(-c2cc3c(=O)n(CCNC(=O)c4cccc(Cl)c4)ccn3n2)c(C)c1,1.6µM*,?,?,2%,?,28%,?,3.9µM*
CC(C)CCN1CCC2(CC1)C(=NC1CCCC1)NC(=O)N2c1cc(F)cc(F)c1,nt,nt,4%,-2%,-11%,nt,nt,nt
Fc1ccc(-c2cn3cc(Cc4ccccc4)sc3n2)cc1,nt,nt,nt,nt,nt,?,?,0.28µM*
O=C(Nc1ccc(Cl)cc1)C1CCN(C(=O)c2ncn3c2COC(c2ccccc2)C3)CC1 (stereo not drawn),1.8µM*,?,6%,i,i,14%,1.1µM*,1.8µM*
CCC(C)NC(=O)c1ccc(-c2ccc(OC)nn2)cc1 (stereo not drawn),nt,nt,?,nt,-18%[138 µM],nt,nt,nt
O=C(c1ccccc1Cl)N1CCCN(CCn2nc3n(c2=O)CCCC3)CC1,nt,nt,i,nt,-16%,nt,nt,nt
O=C(NCc1ccoc1)c1ccc2nc(-c3ccc(F)cc3)cn2c1,5.6µM*,-6%,?,2%,?,20%,15%,?
CC(=O)N1CCc2c(c3ccccc3n2C)C1,i,-17%,-1%,?,-13%,nt,nt,nt
CCOCC(=O)N1CCCC(c2nc(CCOCc3ccccc3)no2)C1 (stereo not drawn),nt,nt,2%,i,-27%,nt,nt,nt
COc1ccc(-c2ncc3c(n2)OCCN(C)C3=O)cc1F,nt,nt,nt,nt,nt,?,?,18µM*
CC1(Cc2ccc3c(c2)OCO3)CCCN(C(=O)c2ccc3ncsc3c2)C1 (stereo not drawn),7.9µM*,-23%,45µM*,i,-19%,?,18%,?
Cc1noc(C)c1-c1cc2c(cc(C)n2C)c(-c2cccnc2)n1,i,4%[70.6 µM],?,-19%[88.5 µM],?,nt,nt,nt
COc1cccc(Nc2ncc(-c3cccnc3)c3c2OCC3)c1,14µM*,-29%[70.6 µM],100µM*,i,?,21%[49.3 µM],14%[49.3 µM],?
COC1C(=O)N(c2cccc(F)c2)C12CCN(Cc1ccc(F)cc1F)CC2 (stereo not drawn),i,-24%,?,-10%,?,nt,nt,nt
CCN(c1ncnc2c1cnn2-c1cccc(Cl)c1)C1CCCCC1,nt,nt,nt,nt,nt,27%,?,5.6µM*
CNC(=O)CCn1ncc2cc(OC3CCc4cccc(-c5cccc(F)c5)c43)ccc21 (stereo not drawn),i,-25%[70.6 µM],?,-28%[88.5 µM],?,nt,nt,nt
CC1(NC(=O)C2CC2)CN(Cc2nc(-c3ccccc3OCc3ccccc3)cs2)C1,7.9µM*,-14%[70.6 µM],79µM*,2%[88.5 µM],?,19%[49.3 µM],13%[49.3 µM],?
COc1ccc(-c2cnc([C@@H]3COCCN3Cc3ccc(C)cc3)[nH]2)cc1,i,-20%[70.6 µM],?,2%[88.5 µM],?,nt,nt,nt
O=C(N[C@@H]1CN(Cc2cc(F)cc(F)c2)C[C@H]1CO)c1ccccc1,i,2%,-81%,-2%,-64%,nt,nt,nt
COc1ccc(C(=O)N2CCC3(CC2)CC(Cc2nc(-c4cnccn4)no2)CCO3)c(OC)n1 (stereo not drawn),i,-1%,-1%,-14%,2%,nt,nt,nt
O=C(NCc1cc(F)ccc1F)C1CCN(C(=O)c2ncn3c2COC(c2ccccc2)C3)CC1 (stereo not drawn),2.2µM*,-16%,-10%,?,-7%,9%,?,3.1µM*
CCOCCn1c(=O)[nH]c2cc(C(=O)NCc3n[nH]c(C)n3)ccc21,i,1%,-4%,i,i,nt,nt,nt
Cc1cccc(-c2cccc(CN3CCC(NC(=O)c4ccc(Cl)cc4)CC3)c2)c1,nt,nt,-30%,-7%,-21%,nt,nt,nt
O=C(NC1CC1)C1CCN(C(=O)c2ncn3c2COC(c2ccc(Cl)cc2)C3)CC1 (stereo not drawn),?,4%,-4%,-7%,-5%,nt,nt,nt
Cc1nn(-c2ccc(C(F)(F)F)cc2)c(C)c1[C@@H]1C=C[C@@H](NC(=O)COCC(=O)O)C1,i,6%,-1%,1%,-1%,nt,nt,nt
SMILES,FLuc inh-1,hNpr1 antagonist,HEK293 tox,GPT2 inh,3T3 cytotox,FLuc SDR -ATP,FLuc SDR ATP,FLuc inh-2
COc1ccc(CN2CC[C@H](c3nc4ccc(OC)cc4[nH]3)C2)cc1,?,-4%[70.6 µM],?,i,?,nt,nt,nt
CCn1cc(-c2ccc(Cl)cc2)cc1C(=O)O,?,1%,-9%,-3%,-21%,13%,11%,-10%
COc1ccccc1CNC(=O)c1ccc2nc(N3CCCCC3)sc2c1,nt,nt,nt,nt,nt,15%,12%,-14%
Cn1c(=O)c2ccnn2c2ccc(C(=O)Nc3ccc4c(c3)OCCO4)cc21,10µM*,-27%,35µM*,-6%,-19%,26%,20%,9.9µM*
O=C(c1ccc(F)c(Cl)c1)N1CCN(c2cc(-c3cccs3)[nH]n2)CC1,i,-21%,?,i,?,nt,nt,nt
CCCOc1ccccc1C(=O)Nc1ccc(-c2nc3ccc(C)cc3s2)cc1,nt,nt,nt,nt,nt,?,?,6.2µM*
CC(C)(C)CN1CCNc2cc(Nc3ccccc3)ncc2C1,2.2µM*,?,?,?,50µM*,?,17%[49.3 µM],7.2µM*
O=C(NCCc1ccccc1)C1CCN(c2ccnc3ccnn23)CC1,nt,nt,?,1%[88.5 µM],?,nt,nt,nt
CCN1c2cc(C(=O)Nc3ccc4c(c3)OCCO4)ccc2C(=O)N2CCCCC21 (stereo not drawn),11µM*,-12%,?,i,25µM*,24%,?,9.9µM*
O=C1NCCOCCCN(C(=O)Nc2ccccc2)[C@H]2CCCC[C@@H]12,i,-8%,-2%,?,-2%,nt,nt,nt
C[C@@H]1C(=O)O[C@H]2[C@H]1CC[C@@]1(C)Cc3sc(NCc4ccccc4)nc3[C@@H](C)[C@H]21,3.5µM*,?,?,-30%[88.5 µM],?,?,17%[49.3 µM],7.2µM*
O=C(O)c1ccc(-c2noc(-c3cccc(F)c3)n2)cc1,nt,nt,nt,nt,nt,17%,?,5µM*

# Screens from PubChem BioAssay.
